PubChem BioAssay (EPA / NIEHS)
Results filed as inconclusive are left out. The source made the active and inactive calls. The calls were made as follows, unless noted: active = hit-call score of the fitted dose curve at least 0.9, where 1 is the maximum; inactive = score below 0.9.

What was measured:
[1] = target: Paired box protein Pax-6 (Homo sapiens) (UniProt P26367); test: ATG_Pax6_CIS: Attagene CIS-FACTORIAL HepG2 Assay for human Paired Box 6 (PAX6) (AID 2282956); settings: HepG2 CIS-FACTORIAL PAX6 reporter transcription, RNA readout; actives raise or lower the signal
Procedure, shortened: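 Values derive from bidirectional curve fitting of reporter mRNA signal relative to DMSO. HepG2 cells bearing transfected cis-regulated MRTUs were exposed for 24 h; transcripts were read by RT-PCR and capillary electrophoresis.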

[2] = ATG_PXRE_CIS: Attagene CIS-FACTORIAL HepG2 Assay for human Pregnane X Receptor Element (PXRE) (AID 2282957); settings: HepG2 Attagene CIS-FACTORIAL PXRE reporter, mRNA; actives raise or lower the signal
Procedure, shortened: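 Endogenous transcription factor activity in HepG2 was gauged through induction of reporter mRNA driven by a cis-regulating promoter element, sampled 24 h post-treatment. Activity was fitted in both directions against DMSO negative control.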

[3] = ATG_PPRE_CIS: Attagene CIS-FACTORIAL HepG2 Assay for human Peroxisome Proliferator-activated Response Element (PPRE) (AID 2282958); settings: HepG2 PPRE cis-element reporter, Attagene transcription factor profiling; actives raise or lower the signal
Procedure, shortened: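 DMSO served as negative control and baseline for bidirectional curve fitting. Signal came from PPRE-regulated reporter mRNA in HepG2 cells, measured 24 h post-dosing by RT-PCR, 6-FAM primer extension and capillary electrophoresis.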

[4] = ATG_RORE_CIS: Attagene CIS-FACTORIAL HepG2 Assay for human RAR-related Orphan Receptor Element (RORE) (AID 2282959); settings: HepG2 Attagene cis-factorial RORE reporter, mRNA; actives raise or lower the signal
Procedure, shortened: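 Transfect HepG2 with MRTUs; treat 24 h; extract RNA; RT with oligo(dT); PCR with reporter-specific primers; 6-FAM primer extension; HpaI digest 2 h at 37 C; capillary electrophoresis. Fit vs DMSO, bidirectional.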

[5] = ATG_Sox_CIS: Attagene CIS-FACTORIAL HepG2 Assay for human SRY-box transcription factor (SOX) (AID 2282960); settings: HepG2 Attagene cis-factorial SOX reporter, mRNA; actives raise or lower the signal
Procedure, shortened: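 Fluorescence-labelled cDNA fragments from reporter transcripts, sized by CE, give the signal. Cells: HepG2, transiently transfected with cis-regulated reporter units. Exposure 24 h; DMSO negative control; bidirectional curve fitting.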

[6] = target: Transcription factor Sp1 (Homo sapiens) (UniProt P08047); test: ATG_Sp1_CIS: Attagene CIS-FACTORIAL HepG2 Assay for human Specificity Protein 1 (Sp1) (AID 2282961); settings: HepG2 Sp1 cis-reporter transcription, actives raise or lower the signal
Procedure, shortened: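 Chemicals are dosed onto HepG2 cells transfected with multiple cis-promoter reporter constructs, and after 24 h reporter RNA is reverse-transcribed, PCR-amplified and resolved by capillary electrophoresis for fluorescence quantitation; activity is scored up or down against DMSO.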

[7] = target: Signal transducer and activator of transcription 3 (Homo sapiens) (UniProt P40763); test: ATG_STAT3_CIS: Attagene CIS-FACTORIAL HepG2 Assay for human Signal Transducer and Activator of Transcription 3 (STAT3) (AID 2282963); settings: HepG2, Attagene cis-factorial STAT3 reporter transcription; actives raise or lower the signal
Procedure, shortened: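 Uses human liver HepG2 transiently carrying cis-regulated reporter transcription units. Following 24 h dosing, reporter mRNA induction was detected by RT-PCR and capillary electrophoresis, analysed bidirectionally versus DMSO.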

[8] = ATG_TA_CIS: Attagene CIS-FACTORIAL HepG2 Assay for human TA Basal Promoter (AID 2282964); settings: HepG2 Attagene CIS-factorial TA basal promoter reporter; actives raise or lower the signal
Procedure, shortened: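 Read-out: fluorescent reporter-transcript fragments resolved by capillary electrophoresis after RT-PCR and HpaI digestion. Source: HepG2 cells carrying transiently transfected multi-reporter cis constructs, treated 24 h. Endpoint fitted bidirectionally relative to DMSO.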

[9] = ATG_TCF_b_cat_CIS: Attagene CIS-FACTORIAL HepG2 Assay for human T-Cell-Factor with beta-catenin (TCF/b-cat) (AID 2282965); settings: HepG2 TCF/beta-catenin cis-reporter transcription, actives raise or lower the signal
Procedure, shortened: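 In this cis-format system, transfected HepG2 cells report endogenous transcription factor activity. Readout after 24 h exposure is reporter transcript abundance from RT-PCR and capillary electrophoresis, analysed for gain or loss of signal versus DMSO.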

[10] = ATG_TAL_CIS: Attagene CIS-FACTORIAL HepG2 Assay for human TAL Basal Promoter (AID 2282966); settings: HepG2 Attagene cis-factorial TAL promoter reporter; actives raise or lower the signal;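 also: background control endpoint measuring basal TAL promoter reporter mRNA not a specific factor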
Procedure, shortened: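 Endogenous transcription-factor activity is sensed in HepG2 cells through transfected cis-promoter reporter constructs. After 24 h dosing, reporter transcripts are quantified by RT-PCR and capillary electrophoresis. Gain or loss of signal is fitted relative to DMSO.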

[11] = ATG_TGFb_CIS: Attagene CIS-FACTORIAL HepG2 Assay for human Transforming Growth Factor (TGF) (AID 2282967); settings: HepG2 Attagene CIS TGFb reporter, mRNA transcription; actives raise or lower the signal
Procedure, shortened: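 Transient MRTU transfection of HepG2 (FuGene 6). Dose 24 h. TriZol RNA, oligo(dT) RT, PCR, 6-FAM primer extension, HpaI cut, CE. Bidirectional fit, DMSO = baseline.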

[12] = ATG_VDRE_CIS: Attagene CIS-FACTORIAL HepG2 Assay for human Vitamin D Receptor Element (VDRE) (AID 2282968); settings: HepG2 VDRE cis-reporter transcription, actives raise or lower the signal
Procedure, shortened: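 Transfected HepG2 reporter cells, chemical treatment 24 h. RNA isolated, cDNA amplified with reporter-specific primers, products analysed by capillary electrophoresis. Endpoint fitted in both directions versus DMSO.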

[13] = target: Nuclear receptor subfamily 1 group I member 3 (Homo sapiens) (UniProt Q14994); test: ATG_CAR_TRANS: Attagene TRANS-FACTORIAL HepG2 Assay for human Constitutive Androstane Receptor (CAR) (AID 2282969; active = hit-call score of the fitted dose curve at least 0.9, where 1 is the maximum;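 also: activators raise reporter mRNA above DMSO so AC50 marks induction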); settings: HepG2 Attagene TRANS-FACTORIAL CAR reporter
Procedure, shortened: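 Steps: transient transfection of HepG2 with multiple GAL4-UAS reporter units; 24 h compound incubation; RNA isolation, RT-PCR, 6-FAM primer extension, HpaI digest; capillary electrophoresis. Gain-of-signal relative to DMSO negative control.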

[14] = target: X-box-binding protein 1 (Homo sapiens) (UniProt P17861); test: ATG_Xbp1_CIS: Attagene CIS-FACTORIAL HepG2 Assay for human X-box Binding Protein 1 (XBP1) (AID 2282972); settings: HepG2 XBP1 cis-element reporter, Attagene multiplex; actives raise or lower the signal
Procedure, shortened: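 Human hepatoma HepG2, cis-element reporter system, 24 h treatment; mRNA quantified by RT-PCR/CE fluorescence; fit relative to DMSO.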

[15] = ATG_SREBP_CIS: Attagene CIS-FACTORIAL HepG2 Assay for human Sterol Regulatory Element Binding (SREBP) (AID 2282962); settings: HepG2 Attagene cis-factorial SREBP reporter, mRNA; actives raise or lower the signal
Procedure, shortened: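 Values derive from bidirectional curve fitting with DMSO as baseline. The underlying measurement is reporter mRNA from cis-element-regulated units in transiently transfected HepG2, quantified by RT-PCR and capillary electrophoresis after 24 h exposure.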

[16] = target: Steroid hormone receptor ERR1 (Homo sapiens) (UniProt P11474); test: ATG_ERRa_TRANS: Attagene TRANS-FACTORIAL HepG2 Assay for human Estrogen-Related Receptor alpha (ERRa) (AID 2282971; active = hit-call score of the fitted dose curve at least 0.9, where 1 is the maximum); settings: HepG2 Attagene TRANS reporter, ERRa transactivation
Procedure, shortened: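 HepG2 cells were transiently transfected with multiple GAL4-UAS reporter units, then dosed with compound for 24 h. Total RNA was reverse-transcribed, reporter cDNA PCR-amplified and fluorescently labelled, and fragments resolved by capillary electrophoresis; induction was compared with DMSO.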

[17] = ATG_M_19_TRANS: Attagene TRANS-FACTORIAL HepG2 Assay for M19 Transcription Factor (Internal Marker) (AID 2282974; active = hit-call score of the fitted dose curve at least 0.9, where 1 is the maximum); settings: HepG2 Attagene TRANS-FACTORIAL M19 internal marker reporter
Procedure, shortened: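 Multiplexed TRANS format: HepG2 liver cells bearing transient GAL4-UAS reporter units, chemical treatment 24 h, reporter transcripts quantified by RT-PCR plus capillary electrophoresis. DMSO defines baseline.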

Measured: AC50

Chain of X-box-binding protein 1 (Homo sapiens) (P17861 whole entry, looked up): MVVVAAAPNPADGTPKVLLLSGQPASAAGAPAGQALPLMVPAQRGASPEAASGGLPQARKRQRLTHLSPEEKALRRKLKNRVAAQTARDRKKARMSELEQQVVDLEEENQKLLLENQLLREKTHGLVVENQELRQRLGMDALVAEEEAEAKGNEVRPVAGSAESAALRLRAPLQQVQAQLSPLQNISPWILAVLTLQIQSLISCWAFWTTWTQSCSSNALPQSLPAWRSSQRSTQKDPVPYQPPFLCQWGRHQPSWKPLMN
Chain of Transcription factor Sp1 (Homo sapiens) (P08047 whole entry, looked up): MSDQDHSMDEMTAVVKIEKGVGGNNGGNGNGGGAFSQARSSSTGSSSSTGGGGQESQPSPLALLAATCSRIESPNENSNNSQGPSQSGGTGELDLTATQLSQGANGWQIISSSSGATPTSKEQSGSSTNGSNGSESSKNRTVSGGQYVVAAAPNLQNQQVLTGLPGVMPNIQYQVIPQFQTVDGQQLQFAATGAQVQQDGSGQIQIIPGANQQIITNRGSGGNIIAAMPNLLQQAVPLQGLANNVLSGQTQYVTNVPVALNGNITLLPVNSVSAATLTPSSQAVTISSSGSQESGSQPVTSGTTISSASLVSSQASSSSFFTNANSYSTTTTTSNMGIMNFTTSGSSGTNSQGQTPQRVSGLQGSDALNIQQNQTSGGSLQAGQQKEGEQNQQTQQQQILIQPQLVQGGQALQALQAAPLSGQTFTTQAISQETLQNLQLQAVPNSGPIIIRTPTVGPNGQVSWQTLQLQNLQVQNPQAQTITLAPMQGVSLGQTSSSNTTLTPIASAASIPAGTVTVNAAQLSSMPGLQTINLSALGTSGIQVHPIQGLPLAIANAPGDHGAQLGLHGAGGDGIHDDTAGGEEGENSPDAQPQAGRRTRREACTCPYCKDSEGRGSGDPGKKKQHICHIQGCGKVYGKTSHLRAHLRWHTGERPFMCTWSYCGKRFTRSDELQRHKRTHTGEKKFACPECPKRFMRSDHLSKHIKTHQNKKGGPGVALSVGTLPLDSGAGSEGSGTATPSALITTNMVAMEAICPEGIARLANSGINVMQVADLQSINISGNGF
Chain of Steroid hormone receptor ERR1 (Homo sapiens) (P11474 whole entry, looked up, the tested form may be a part): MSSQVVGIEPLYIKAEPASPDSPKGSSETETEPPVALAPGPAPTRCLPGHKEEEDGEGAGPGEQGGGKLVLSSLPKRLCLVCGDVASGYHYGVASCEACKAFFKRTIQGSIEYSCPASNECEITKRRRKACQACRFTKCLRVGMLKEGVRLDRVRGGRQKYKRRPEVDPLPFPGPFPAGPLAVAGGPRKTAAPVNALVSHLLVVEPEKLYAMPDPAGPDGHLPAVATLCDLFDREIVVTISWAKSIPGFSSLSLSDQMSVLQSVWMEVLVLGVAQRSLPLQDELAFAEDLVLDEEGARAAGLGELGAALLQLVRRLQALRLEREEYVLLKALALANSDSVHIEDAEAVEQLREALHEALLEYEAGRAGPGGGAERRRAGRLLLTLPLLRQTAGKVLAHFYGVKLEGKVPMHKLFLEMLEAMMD
Chain of Paired box protein Pax-6 (Homo sapiens) (P26367 whole entry, looked up): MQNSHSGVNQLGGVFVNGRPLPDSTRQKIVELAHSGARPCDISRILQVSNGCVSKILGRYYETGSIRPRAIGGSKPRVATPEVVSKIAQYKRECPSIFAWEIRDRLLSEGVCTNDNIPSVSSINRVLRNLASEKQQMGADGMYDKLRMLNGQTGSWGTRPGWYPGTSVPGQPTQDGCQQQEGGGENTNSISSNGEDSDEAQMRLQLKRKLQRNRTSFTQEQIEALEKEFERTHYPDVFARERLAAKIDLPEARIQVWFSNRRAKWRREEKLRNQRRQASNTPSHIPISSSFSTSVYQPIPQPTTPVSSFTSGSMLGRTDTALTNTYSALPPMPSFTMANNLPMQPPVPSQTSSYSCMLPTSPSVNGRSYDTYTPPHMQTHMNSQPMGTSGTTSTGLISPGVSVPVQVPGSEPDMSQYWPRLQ
Chain of Nuclear receptor subfamily 1 group I member 3 (Homo sapiens) (Q14994 whole entry, looked up, the tested form may be a part): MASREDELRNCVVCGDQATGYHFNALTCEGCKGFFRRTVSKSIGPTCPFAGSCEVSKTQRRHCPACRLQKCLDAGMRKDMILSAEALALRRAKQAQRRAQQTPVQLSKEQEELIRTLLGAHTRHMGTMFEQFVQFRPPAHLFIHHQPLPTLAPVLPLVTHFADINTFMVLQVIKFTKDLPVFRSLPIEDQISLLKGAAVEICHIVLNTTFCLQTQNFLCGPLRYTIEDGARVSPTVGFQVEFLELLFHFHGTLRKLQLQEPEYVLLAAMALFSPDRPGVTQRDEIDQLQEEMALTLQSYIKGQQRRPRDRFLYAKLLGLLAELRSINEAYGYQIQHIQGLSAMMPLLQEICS
Chain of Signal transducer and activator of transcription 3 (Homo sapiens) (P40763 whole entry, looked up): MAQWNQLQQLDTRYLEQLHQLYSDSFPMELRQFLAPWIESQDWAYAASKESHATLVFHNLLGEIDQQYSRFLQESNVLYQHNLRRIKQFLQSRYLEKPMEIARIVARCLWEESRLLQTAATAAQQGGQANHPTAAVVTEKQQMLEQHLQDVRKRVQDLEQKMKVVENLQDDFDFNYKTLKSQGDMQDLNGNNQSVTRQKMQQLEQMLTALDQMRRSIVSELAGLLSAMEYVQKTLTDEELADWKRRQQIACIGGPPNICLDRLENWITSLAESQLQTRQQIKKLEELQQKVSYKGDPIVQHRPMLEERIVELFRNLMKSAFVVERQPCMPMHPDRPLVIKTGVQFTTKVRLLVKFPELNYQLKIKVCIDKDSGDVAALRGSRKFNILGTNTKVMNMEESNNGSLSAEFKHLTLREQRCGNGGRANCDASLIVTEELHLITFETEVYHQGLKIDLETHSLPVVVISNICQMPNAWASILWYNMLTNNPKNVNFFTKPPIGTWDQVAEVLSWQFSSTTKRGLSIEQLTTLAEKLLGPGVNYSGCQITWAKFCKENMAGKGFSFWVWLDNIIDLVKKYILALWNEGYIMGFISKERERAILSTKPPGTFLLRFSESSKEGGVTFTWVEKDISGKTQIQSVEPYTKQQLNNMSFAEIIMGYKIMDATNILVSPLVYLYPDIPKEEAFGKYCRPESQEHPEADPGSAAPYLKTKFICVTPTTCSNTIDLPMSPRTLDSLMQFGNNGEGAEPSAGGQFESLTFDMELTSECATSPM

C#CCC1=C(C)C(OC(=O)C2C(C=C(C)C)C2(C)C)CC1=O (stereo not drawn)
inactive: [4] | [7] | [8] | [11] | [13]
active: [1] 72.1 µM | [2] 1.15 µM | [3] 13.2 µM | [5] 82 µM | [6] 50 µM | [9] 38.7 µM | [10] 88.4 µM | [12] 7.01 µM | [14] 84.6 µM

CCOP(=S)(OCC)Oc1ccc2c(C)c(Cl)c(=O)oc2c1
active: [2] 1.46 µM | [3] 15 µM
not listed: [9] | [12]
inactive: all other assays above

Cc1ccn2nc(S(=O)(=O)Nc3c(F)cccc3F)nc2n1
active: [2] 9.86 µM
not listed: [9] | [16] | [17]
inactive: all other assays above

CCOP(=S)(OCC)Oc1ccc([N+](=O)[O-])cc1
active: [2] 9.68 µM | [3] 50 µM | [15] 89.1 µM
not listed: [12] | [16] | [17]
inactive: all other assays above

CN(C)C(=O)Nc1cccc(C(F)(F)F)c1
not listed: [13] | [16]
inactive: all other assays above

CC(Oc1cccc(Cl)c1)C(=O)O (stereo not drawn)
not listed: [13] | [16]
inactive: all other assays above

CSC1=N[C@@](C)(c2ccccc2)C(=O)N1Nc1ccccc1
active: [2] 7.44 µM | [3] 19.2 µM | [12] 24.3 µM
not listed: [9] | [13] | [16] | [17]
inactive: all other assays above

CCC(CC)Nc1c([N+](=O)[O-])cc(C)c(C)c1[N+](=O)[O-]
active: [2] 5.39 µM | [12] 15.3 µM
inactive: all other assays above

CNc1cnn(-c2cccc(C(F)(F)F)c2)c(=O)c1Cl
active: [2] 20.1 µM | [4] 27.6 µM | [12] 13.6 µM
not listed: [9] | [16] | [17]
inactive: all other assays above

C[Si](Cn1cncn1)(c1ccc(F)cc1)c1ccc(F)cc1
active: [1] 67.8 µM | [2] 3.52 µM | [3] 43.1 µM | [4] 18.7 µM | [15] 13.9 µM | [8] 50 µM | [12] 27.6 µM
inactive: [5] | [6] | [7] | [9] | [10] | [11] | [14]

CCOC(=O)COc1cc(-c2nn(C)c(OC(F)F)c2Cl)c(F)cc1Cl
active: [2] 47.3 µM
not listed: [13]
inactive: all other assays above

CCCOc1nn(C(=O)NS(=O)(=O)c2ccccc2C(=O)OC)c(=O)n1C
active: [2] 50 µM
not listed: [15] | [16]
inactive: all other assays above

COP(=O)(OC)OC(Br)C(Cl)(Cl)Br (stereo not drawn)
not listed: [9] | [13] | [16]
inactive: all other assays above

COc1cccc(C(=O)NN(C(=O)c2cc(C)cc(C)c2)C(C)(C)C)c1C
active: [2] 0.526 µM | [12] 1.94 µM
not listed: [9] | [13] | [17]
inactive: all other assays above

CCCCSP(=O)(SCCCC)SCCCC
active: [2] 12.9 µM | [3] 11.7 µM | [5] 76.7 µM | [6] 50 µM | [7] 50 µM | [8] 80.2 µM | [10] 13 µM | [12] 12 µM
inactive: [1] | [4] | [9] | [11] | [13] | [14] | [17]

CN1COCN(Cc2cnc(Cl)s2)C1=N[N+](=O)[O-]
active: [2] 50 µM
not listed: [13] | [16] | [17]
inactive: all other assays above
